Source: PubChem BioAssay (Tox21)
Activity calls are given as the source filed them. Where a call stands in place of a potency, no number is given. Calls follow the shape of the full dose curve.

The molecules below were run against Acetylcholinesterase (Homo sapiens) (UniProt P22303) (assay: Acetylcholinesterase (AChE) small molecule antagonists: enzyme-based qHTS assay with human liver microsomes (AID 1347399; also: nearly all actives have a fitted effect of over 60% in size)). Settings: Potency: qHTS inhibition; outcome: qHTS inhibition; series mostly up to 115 µM.
Sequence of Acetylcholinesterase (Homo sapiens) (P22303 whole entry, looked up): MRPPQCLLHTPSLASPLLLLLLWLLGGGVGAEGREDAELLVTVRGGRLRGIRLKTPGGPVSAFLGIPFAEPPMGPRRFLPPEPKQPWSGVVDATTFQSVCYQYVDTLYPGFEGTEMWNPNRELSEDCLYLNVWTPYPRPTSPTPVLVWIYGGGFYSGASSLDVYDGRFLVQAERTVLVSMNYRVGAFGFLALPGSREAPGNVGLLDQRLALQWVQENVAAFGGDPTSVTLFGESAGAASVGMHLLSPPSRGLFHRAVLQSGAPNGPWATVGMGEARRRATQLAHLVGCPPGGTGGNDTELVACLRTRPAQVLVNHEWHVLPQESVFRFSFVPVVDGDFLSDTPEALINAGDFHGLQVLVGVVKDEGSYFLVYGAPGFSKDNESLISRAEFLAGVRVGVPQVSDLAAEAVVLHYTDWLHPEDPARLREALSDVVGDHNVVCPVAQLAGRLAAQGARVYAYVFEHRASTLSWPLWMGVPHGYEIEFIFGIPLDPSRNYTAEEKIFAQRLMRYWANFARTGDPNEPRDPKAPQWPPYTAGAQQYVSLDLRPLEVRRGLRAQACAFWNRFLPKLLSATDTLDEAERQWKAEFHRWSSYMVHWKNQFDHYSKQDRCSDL
Outline: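 Recombinant human AChE (50 mU/mL in the enzyme mix) and human liver microsomes (0.25 mg/mL final) were preincubated with compound and NADPH (0.25 mg/mL final) for 30 min at 37 C. Acetylthiocholine/DTNB was then added; thiocholine was read colorimetrically after 10 min at room temperature.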

Q: For `O[C@@H](COc1cccc2ncccc12)CN1CCN(C2c3ccccc3[C@@H]3[C@H](c4ccccc42)C3(F)F)CC1` (stereo not given in full), which Potency is on record?
A: inactive

Q: For `CCN(CC)CC(=O)Oc1ccc(NC(C)=O)cc1`, which Potency is on record?
A: inactive

Q: How did the Potency turn out when `CNC(=O)c1cc(Oc2ccc(NC(=O)Nc3ccc(Cl)c(C(F)(F)F)c3)cc2)ccn1` was run?
A: inactive

Q: For `NC(=O)c1cnccn1`, which Potency is on record?
A: inactive

Q: For `NS(=O)(=O)c1cc2c(cc1Cl)NCNS2(=O)=O`, which Potency is on record?
A: inactive

Q: With `ICCc1ccccc1` as the molecule, how does the Potency read?
A: inactive

Q: With `C[C@H](CCC(=O)O)[C@H]1CC[C@H]2[C@@H]3CC[C@@H]4C[C@H](O)CC[C@]4(C)[C@H]3CC[C@]12C` as the molecule, how does the Potency read?
A: inactive

Q: For `CCCCCCCCC=O`, which Potency is on record?
A: inactive

Q: For `CCC(=O)O[C@H]1[C@H](O[C@@H]2[C@@H](C)[C@H](O[C@H]3C[C@@](C)(OC)[C@@H](O)[C@H](C)O3)[C@@H](C)C(=O)O[C@H](CC)[C@@](C)(O)[C@H](O)[C@@H](C)C(=O)[C@H](C)C[C@@]2(C)O)O[C@H](C)C[C@@H]1N(C)C`, which Potency is on record?
A: inactive

Q: Which Potency does the source give for `Cc1cc(O)c(Cl)cc1C` here?
A: inactive

Q: With `CCCCC(CC)COC(=O)CCCCCCCCC(=O)OCC(CC)CCCC` (stereo not given) as the molecule, how does the Potency read?
A: inactive

Q: `CCCCCCCCCCCC[N+](C)(C)CC(=O)[O-]` was tested. Which Potency did it give?
A: inactive

Q: For `CC(=O)Nc1ccc(OCC(O)CNC(C)C)cc1` (stereo not given), which Potency is on record?
A: inactive

Q: How did the Potency turn out when `CCC(C)(O)CCCC(C)C` (stereo not given) was run?
A: inactive

Q: How did the Potency turn out when `CCC(C)C=O` (stereo not given) was run?
A: inactive

Q: For `CCCC1CCC(=O)O1` (stereo not given), which Potency is on record?
A: inactive

Q: Which Potency does the source give for `CCOC(=O)C1=C(C)NC(C)=C(C(=O)OCC)C1c1ccccc1/C=C/C(=O)OC(C)(C)C` here?
A: inactive

Q: With `CCCCS(=O)(=O)N[C@@H](Cc1ccc(OCCCCC2CCNCC2)cc1)C(=O)O` as the molecule, how does the Potency read?
A: inactive

Q: How did the Potency turn out when `CC(C)OC(=O)C(O)(CC(=O)O)CC(=O)O` was run?
A: inactive

Q: Which Potency does the source give for `COCC(C)N` (stereo not given) here?
A: inactive

Q: With `CC(CO)Oc1ccccc1` (stereo not given) as the molecule, how does the Potency read?
A: inactive

Q: Which Potency does the source give for `CCCCCCCCCCn1cc[n+](CCCCCCCCCC)c1C` here?
A: inactive

Q: With `CC(C)=CCC/C(C)=C/CC/C(C)=C/C(=O)OCC(=O)[C@@]1(O)CC[C@H]2[C@@H]3CCC4=CC(=O)C=C[C@]4(C)[C@H]3[C@@H](O)C[C@@]21C` as the molecule, how does the Potency read?
A: inactive

Q: For `CCOc1ccccc1C(N)=O`, which Potency is on record?
A: inactive

Q: Which Potency does the source give for `CC(C)CCCCCCOC(=O)C1CCCCC1C(=O)OCCCCCCC(C)C` (stereo not given) here?
A: inactive

Q: `O=C(CO)[C@@H](O)[C@H](O)[C@H](O)CO` was tested. Which Potency did it give?
A: inactive

Q: Which Potency does the source give for `O=c1c(-c2ccc(O)cc2)coc2cc(O)cc(O)c12` here?
A: inactive

Q: How did the Potency turn out when `Cc1oc(C)c(C(=O)Nc2ccccc2)c1C` was run?
A: inactive

Q: `CCCCC(CC)COC(=O)c1ccc(O)cc1` (stereo not given) was tested. Which Potency did it give?
A: inactive

Q: Which Potency does the source give for `CCCCCC1C(=O)CCC1CC(=O)OC` (stereo not given) here?
A: inactive

Q: `Cc1sccc1Br` was tested. Which Potency did it give?
A: inactive

Q: Which Potency does the source give for `CC(CC(=O)O)CC(C)(C)C` (stereo not given) here?
A: inactive

Q: For `COc1ccc(OC(F)(F)F)cc1CN[C@H]1CCCN[C@H]1c1ccccc1`, which Potency is on record?
A: inactive

Q: With `CCOC(=O)C1=NOC(c2ccccc2)(c2ccccc2)C1` as the molecule, how does the Potency read?
A: inactive

Q: `O=c1[nH]c(=O)c2cn[nH]c2[nH]1` was tested. Which Potency did it give?
A: inactive

Q: `OCCc1ccccn1` was tested. Which Potency did it give?
A: inactive

Q: With `CCCCCCC(CCCCCCCCCCC(=O)OCC(COC(C)=O)OC(C)=O)OC(C)=O` (stereo not given) as the molecule, how does the Potency read?
A: inactive

Q: For `CN1CCC(=C2c3ccccc3CCc3cccnc32)CC1`, which Potency is on record?
A: inactive

Q: Which Potency does the source give for `Cc1ccc(O)c(C(C)(C)C)c1` here?
A: inactive

Q: `O=C1OC2(c3ccccc31)c1cc(I)c(O)c(I)c1Oc1c2cc(I)c(O)c1I` was tested. Which Potency did it give?
A: inactive
